# According to PubChem BioAssay (EPA / NIEHS):
# Activity calls are given as the source filed them. Rule for the calls: active = hit-call score of the fitted dose curve at least 0.9, where 1 is the maximum; inactive = score below 0.9.
# Read-out: Macrophage colony-stimulating factor (MCSF), CSF1 (gene 1435)
# Assay: BSK_LPS_MCSF: BioMAP Diversity Plus: LPS Assay for Macrophage colony-stimulating factor (MCSF) Biomarker Activity (AID 2283083)
# Conditions: primary human HUVEC with PBMC; actives raise or lower the signal
# Experimental: BSK_LPS is a cell-based, multiplexed-readout assay that uses umbilical vein endothelium and peripheral blood mononuclear cells, a human vascular primary cell co-culture, with measurements taken at 24 hours after chemical dosing in a 96-well plate.BSK_LPS_MCSF is an assay component measured in the BSK_LPS assay. It measures M-CSF antibody related to regulation of gene expression using ELISA technology.Data from the assay component BSK_LPS_MCSF was analyzed into 1 assay endpoint. This assay endpoint, BSK_LPS_MCSF, was analyzed with bidirectional fitting relative to DMSO as the negative control and baseline of activity. Using a type of binding reporter, gain or loss-of-signal activity can be used to understand changes in the signaling as they relate to the gene CSF1. Furthermore, this assay endpoint can be referred to as a primary readout, because this assay has produced multiple assay endpoints where this one serves a signaling function. To generalize the intended target to other relatable targets, this assay endpoint is annotated to the cytokine intended target family, where the subfamily is colony stimulating factor.
# The levels of cell surface (or secreted, indicated by the prefix "s") biomarker endpoints were measured by ELISA. Overt cytotoxicity to cells in confluent adherent cultures (all systems other than the BT system) was assessed by measuring total protein levels using sulforhodamine B (SRB) staining in parallel cultures at the time of biomarker measurements, indicated as SRB endpoints. For proliferation assays for adherent cell types, individual cell types are cultured at sub-confluence and relative cell numbers quantified by SRB staining at time points optimized for each system (48 h: 3C and CASM3C systems; 72 h: BT and HDF3CGF systems; 96 h: SAg system). SRB was performed by staining cells with 0.1% SRB after fixation with 10% TCA and reading wells at 560 nm.Viability and proliferation of PBMC (T cells) was quantified by Alamar Blue reduction for the SAg and BT systems. For PBMC viability (referred to as PBMC Cytotoxicity within the assay endpoint names), cells were plated (75,000/well in a 96-well plate) and then chemical samples added for 1 h before addition of activators, SEB and TSST-1 (20 ng/mL final concentration each). Cells were incubated for 90 h. Then, Alamar Blue (20 uL/well) (Invitrogen, Cat DAL1100) was added for 6 h, and the plates were read with a fluorescence microplate reader at 546/580 nm (excitation/emission). For PBMC proliferation, cells were plated and activated as above but incubated for only 16 h prior to addition of Alamar Blue. Plates were read after 6 h.
Structure (SMILES),outcome,AC50
c1ccc(Oc2ccccc2)cc1,inactive,–
Oc1c(Cl)cc(Cl)c(Cl)c1Cc1c(O)c(Cl)cc(Cl)c1Cl,–,11.6 µM (active)
CC=Cc1ccc(OCC)c(O)c1,inactive,–
CCCCOC(=O)CCCCCCCC(=O)OCCCC,inactive,–
CCN(CC)C(=O)N(CC)CC,inactive,–
C=C(C)C(=O)OCCOCCOCCOCCOC(=O)C(=C)C,inactive,–
CN(c1nccc(=O)[nH]1)C1CCN(c2nc3ccccc3n2Cc2ccc(F)cc2)CC1,inactive,–
O=CN1CCOCC1,inactive,–
C=CC(C)(O)CCC=C(C)C (stereo not given),inactive,–
CC(=O)c1c(C)c([N+](=O)[O-])c(C(C)(C)C)c([N+](=O)[O-])c1C,inactive,–
COc1cc(Cl)c(OC)cc1N,inactive,–
O=C1OC2(c3ccccc31)c1ccc(O)c(Br)c1Oc1c2ccc(O)c1Br,–,20 µM (active)
CS(=O)(=O)c1ccc(C2=C(c3ccccc3)C(=O)OC2)cc1,inactive,–
c1ccc2cc(Nc3ccc(Nc4ccc5ccccc5c4)cc3)ccc2c1,inactive,–
CC(=O)C1(C)CC2=C(CCCC2(C)C)CC1C (stereo not given),–,8.91 µM (active)
CCC(C)c1cc([N+](=O)[O-])cc([N+](=O)[O-])c1OC(=O)OC(C)C (stereo not given),–,14 µM (active)
CCCCCCCCCCCCCCCC(=O)OC/C=C(C)/C=C/C=C(C)/C=C/C1=C(C)CCCC1(C)C,inactive,–
CN(C)C(=S)SC(=S)N(C)C,inactive,–
CC(C=O)Cc1ccc(C(C)(C)C)cc1 (stereo not given),inactive,–
CC(=O)Nc1ccc(C(=O)CCl)cc1,–,5.36 µM (active)

Structure (SMILES),outcome,AC50
Clc1cc(Cl)c(-c2c(Cl)c(Cl)cc(Cl)c2Cl)cc1Cl,–,1.98 µM (active)
Cc1cc(CCC(=O)OCCOCCOCCOC(=O)CCc2cc(C)c(O)c(C(C)(C)C)c2)cc(C(C)(C)C)c1O,inactive,–
COc1ccc(OC)c(N=Nc2c(O)ccc3ccccc23)c1,–,20 µM (active)
CC(C)(C)CC(C)(C)c1ccc(OCCOCC[N+](C)(C)Cc2ccccc2)cc1,–,7.03 µM (active)
CC1(C)C2=CCCC(C)(C)[C@]23CC[C@H]1C3,inactive,–
CCCCCCC(CO)CCCC (stereo not given),inactive,–
CCCCN(CCCC)C(=O)N(CCCC)CCCC,–,20 µM (active)
CCOC(=O)C(C#N)=C(c1ccccc1)c1ccccc1,inactive,–
CS(=O)(=O)OCCCCOS(C)(=O)=O,inactive,–
O=C1OC[C@H](Cc2cccc(O)c2)[C@H]1Cc1cccc(O)c1,inactive,–
C=C(C)[C@H]1CC=C(C)C(=O)C1,inactive,–
CN(C)C(=O)Nc1ccc(Oc2ccc(Cl)cc2)cc1,inactive,–
C1=CC2C3C=CC(C3)C2C1 (stereo not given),inactive,–
C=C(C)C(=O)OCC(CC)(COC(=O)C(=C)C)COC(=O)C(=C)C,inactive,–
C[C@@H]1CCN(C(=O)[C@H](CCCN=C(N)N)NS(=O)(=O)c2cccc3c2NC[C@H](C)C3)[C@@H](C(=O)O)C1,inactive,–
c1ccc(CCc2ccccc2)cc1,–,31.2 µM (active)
O=C1c2ccccc2C(=O)c2c(O)ccc(O)c21,inactive,–
CC1(C)CCC[C@]2(C)[C@H]3CCO[C@]3(C)CC[C@@H]12,inactive,–
CC(C)(N=C=O)c1cccc(C(C)(C)N=C=O)c1,inactive,–
COc1ccc(CCN2CCC(Nc3nc4ccccc4n3Cc3ccc(F)cc3)CC2)cc1,inactive,–
